Pf apPOL inh: Pf-apPOL inhibitors, biochemical, fluorescence; 210,000 compounds, 0.25% hits; Plasmodium falciparum apicoplast DNA polymerase (apPOL); Recombinant Pf-apPOL, molecular beacon fluorescence, 1.5 h; inhibition, % at 10 µM; AID 1794808, 2022
mHTT-CaM PPI inh: mutant huntingtin-calmodulin interaction inhibitors – biochemical, AlphaScreen, primary screen. P42858. AlphaScreen His-mHTT/GST-CaM binding, luminescence. inhibition, % at 15 µM. 190,000 compounds, 3.6% hits;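 further: 0% = both proteins with DMSO and 100% = one protein alone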
* = called active by the depositor; . = no result shown. This excerpt belongs to a sample that is enriched for hits. No stated cut-off is given here; in the data, active means inhibition above about 50%; inactive means the rest.

SMILES | Pf apPOL inh | mHTT-CaM PPI inh
CCN1c2cc(C)ccc2-n2cccc2C12CCN(C(=O)NCCc1ccccc1)CC2 | -2 | 94*
Cn1nnnc1SCC(=O)n1c2c(c3c1CCCC3)CCCC2 | . | -6
CC(NC(=O)c1cc2c(=O)n3ccccc3nc2n(Cc2ccco2)c1=N)c1ccccc1 (stereo not drawn) | -2 | 51*
COc1cc([N+](=O)[O-])cc(C=Nc2cccc(NC(=O)c3ccccc3)c2)c1O | 3 | 22
O=C(O)CCCNc1cc(N2CCOCC2)c2noc3c2c1C(=O)c1ccccc1-3 | -2 | 52*
Cc1cccc2c(C(N)=O)cc(N3CCCC3)nc12 | -5 | -5
Cn1cccc1CN(Cc1cccs1)C(=O)Nc1ccccc1Cl | -8 | 14
CCOC(=O)COc1ccc2c(c1)OC(=Cc1ccc(OC)c(OC)c1)C2=O | -13 | -4
C=C[C@@H]1c2ccccc2N(S(=O)(=O)c2ccc(C)cc2)[C@H](c2ccc(C(F)(F)F)cc2)C1(C#N)C#N | -1 | 1
Cc1ccc(S(=O)(=O)N2CCC(n3cnc4ccc(F)cc4c3=O)CC2)cc1F | -3 | -6
COc1ccc(CC(=O)N2CCC(C(=O)NCCc3cscn3)CC2)cc1 | -3 | -4
CCC(=O)N1CCc2cn(CC(C)C)c3cccc(c23)C1 | -5 | 54*
Nc1ccc(-c2ccc(S(=O)(=O)c3ccc(-c4ccc(N)cc4)cc3)cc2)cc1 | -2 | 62*
CC(=O)n1c2c(c3ccccc31)OC(N)=C(C#N)C2c1ccc(C(C)C)cc1 (stereo not drawn) | 4 | 50*
CC1(C)CC(=O)C2=C(C1)N(c1ccc(Br)cc1)C(N)=C(C#N)C2c1cccs1 (stereo not drawn) | -3 | 42
CCOc1ccc(C2=C/C(=C\c3ccc(Br)o3)C(=O)O2)cc1 | -5 | 98*
CC(C)N1C(=O)/C(=C\c2nc3ccccc3c(=O)n2-c2ccc([N+](=O)[O-])cc2)c2ccccc21 | -6 | 61*
Cc1ccccc1C1=N/C(=C\c2sccc2C)C(=O)O1 | 1 | 20
COc1ccccc1-c1nc(C2CCN(C(=O)c3cc4ccccc4[nH]3)CC2)no1 | 5 | 100*
CCn1cc(CC(=O)Nc2ccc(C)cc2)c2cccnc21 | -2 | 0
COc1ccc2c(c1)-c1cc(Cl)ccc1S(=O)(=O)N2C(C)=O | -2 | 87*
COc1cc(NC(=O)N2CCc3cn(C)c4cccc(c34)C2)cc(OC)c1 | -1 | -2
O=C(O)C1CSC(c2ccccc2Br)N1 (stereo not drawn) | 1 | -5
Cc1ccccc1-n1nc2c(c1NC(=O)c1cccc([N+](=O)[O-])c1)CSC2 | 0 | 5
O=S(=O)(c1ccc(Cl)c(Cl)c1Cl)n1nnc2ccccc21 | -4 | -8
SMILES | Pf apPOL inh | mHTT-CaM PPI inh
O=C1/C(=C/c2ccc([N+](=O)[O-])cc2)Sc2ccccc21 | 89* | 11
CS(=O)(=O)N(Cc1ccccc1)c1ccccc1C(=O)NCCSc1ccc(Cl)cc1 | -12 | 52*
CCOc1ccccc1NC(=O)C(=O)NCc1ccc(CC)cc1 | 20 | -9
Fc1ccc(Nc2ncc3c(n2)CCN(Cc2ccc4c(c2)OCCO4)C3)cc1 | -6 | -7
O=C(Nc1cc2ccccc2oc1=O)c1ccc(Br)cc1 | 12 | -1
O=C(Nc1ccc(N2CCN(Cc3ccccc3)CC2)nc1)c1cccc(F)c1 | 0 | 6
CCn1c(C(=O)N2CCN(C(C)=O)CC2)cc2sccc21 | -2 | -2
N#CCSc1nc(N)c(C#N)c(-c2ccccc2)c1C#N | 1 | 9
Fc1cccc(C2CC(c3cccc(Br)c3)Nc3ncnn32)c1 (stereo not drawn) | -6 | 4
COCc1cc(CN2CCCCC2)c(O)c2ncccc12 | 2 | 100*
COc1ccc(OCC(=O)NCCC2CCN(C(=O)c3ccc(F)cc3)CC2)cc1 | 3 | 7
COc1ccccc1-c1sc2ccccc2c1-c1cnc(N2CCOCC2)nc1 | -8 | -34
O=C(C[C@H]1C(=O)N(c2ccccc2)C[C@@H]1Cc1ccccc1)Nc1ccccc1 | -1 | 24
O=c1[nH]nc(SCc2cccc(Oc3ccccc3)c2)c(=O)[nH]1 | 72* | 7
Cn1ccn(C2c3ccccc3Oc3ccccc32)c1=S | . | 6
O=C(Nc1ccc(Cl)c(-c2nc3ccccc3[nH]2)c1)c1ccc(Br)o1 | -1 | 15
Cc1ccc(S(=O)(=O)N2CCSC2c2ccc(Cl)cc2)cc1 (stereo not drawn) | -8 | -64
Cn1c(C(=O)NCc2ccccc2)cc2c1CCN(Cc1ccccc1)C2 | -1 | 63*
CCC(C)c1ccccc1OCC(O)CNC(C)(C)C (stereo not drawn) | -7 | -6
COC(=O)C1=C(N)Oc2c(oc(CO)cc2=O)C1c1ccc(Cl)cc1 (stereo not drawn) | -2 | 2
CCC(C(=O)Nc1ccc(C(C)C)cc1)N1C(=O)C2(OCCCO2)c2ccccc21 (stereo not drawn) | -5 | -9
Cc1ccccc1NC1=CC(=NS(=O)(=O)c2ccc(F)cc2)c2ccccc2C1=O | 3 | 96*
O=C(Nc1nnc(-c2ccno2)o1)C1CCCN1S(=O)(=O)c1ccc(F)cc1 (stereo not drawn) | 8 | 7
O=C(NCc1ccc(C(F)(F)F)cc1)C1CCN(c2cncnc2N2CCCC2)CC1 | 4 | 83*
